Compounds without any hit were thinned out: in the full panel of roughly 83,000, 20% have a hit.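 Cells were grown in 96-well plates and exposed to the test compound at a single concentration for 48 hours; results are reported as percent growth, with values below 10 considered active.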 Unmarked numbers belong to inactive results. Activity calls are given as the source filed them.
Assays:
Experiment in all cases: NCI-60 one-dose screen, 48 h (100 = growth as untreated, 0 = no growth, -100 = all killed)
Settings in all cases: 10 µM unless noted
NCI-H23 lung = tested on: NCI-H23 lung
NCI-H226 lung = tested on: NCI-H226 lung
NCI-H322M lung = tested on: NCI-H322M lung
HOP-62 NSCLC = tested on: HOP-62 NSCLC
NCI-H460 lung = tested on: NCI-H460 lung
HOP-92 NSCLC = tested on: HOP-92 NSCLC
NCI-H522 lung = tested on: NCI-H522 lung
A549/ATCC NSCLC = tested on: A549/ATCC NSCLC
786-0 renal = tested on: 786-0 renal
COLO 205 colon = tested on: COLO 205 colon
DU-145 prostate = tested on: DU-145 prostate
K-562 leukemia = tested on: K-562 leukemia
MALME-3M melanoma = tested on: MALME-3M melanoma
MDA-MB-231 breast = tested on: MDA-MB-231 breast
RXF 393 renal = tested on: RXF 393 renal
SF-268 CNS = tested on: SF-268 CNS
SF-295 CNS = tested on: SF-295 CNS
SF-539 CNS = tested on: SF-539 CNS
UACC-257 melanoma = tested on: UACC-257 melanoma
M14 melanoma = tested on: M14 melanoma

SMILES | growth (NCI-H23 lung) | growth (NCI-H226 lung) | growth (NCI-H322M lung) | growth (HOP-62 NSCLC) | growth (NCI-H460 lung) | growth (HOP-92 NSCLC) | growth (NCI-H522 lung) | growth (A549/ATCC NSCLC) | growth (786-0 renal) | growth (COLO 205 colon) | growth (DU-145 prostate) | growth (K-562 leukemia) | growth (MALME-3M melanoma) | growth (MDA-MB-231 breast) | growth (RXF 393 renal) | growth (SF-268 CNS) | growth (SF-295 CNS) | growth (SF-539 CNS) | growth (UACC-257 melanoma) | growth (M14 melanoma)
C(=C\c1nccc2c1[nH]c1ccccc12)/c1ccccc1 | 34.3% | 51.6% | 29.9% | 40.7% | 4.91% (active) | 45.4% | 4.33% (active) | 21.4% | 35.8% | 3.43% (active) | 9.25% (active) | 69.2% | 29.4% | 30.7% | -44.6% (active) | 41.8% | -32% (active) | 7.92% (active) | 37.5% | 19.8%
CCCOc1ccc2nc(NC(=O)OC)[nH]c2c1 | 21.9% | 8.05% (active) | 49.9% | 33.6% | 3.52% (active) | 37.9% | -32.7% (active) | 12.8% | 32.6% | 3.31% (active) | 0.47% (active) | 16.1% | 38% | -1.41% (active) | 18.2% | 26.2% | -5.89% (active) | 7.37% (active) | 47.3% | 2.83% (active)
Cc1cc(C)nc(SC2=C(Nc3cc(Cl)ccc3O)C(=O)N(Cc3ccccc3)C2=O)n1 | 91.4% [30 µM] | 85.1% [30 µM] | -32% [30 µM] (active) | 102% [30 µM] | 97.4% [30 µM] | 42.9% [30 µM] | 58.6% [30 µM] | 46.6% [30 µM] | 83.4% [30 µM] | 112% [30 µM] | 95.8% [30 µM] | 58.5% [30 µM] | -56.7% [30 µM] (active) | 64.5% [30 µM] | 58.7% [30 µM] | 93.8% [30 µM] | 112% [30 µM] | 118% [30 µM] | 83.5% [30 µM] | 95.2% [30 µM]
CSc1ccc(-c2n[nH]nc2-c2cc3ccccc3s2)cc1 | 61.5% | 86% | 73.9% | 39.2% | 21% | 70.3% | 8.98% (active) | 35% | 54.7% | 77.8% | 74.3% | 15.1% | 69.4% | 41.5% | 75.5% | 54.3% | 49.9% | 50.2% | 58.4% | 16%
COc1ccc(C(=O)COc2cccc(/C=C3\CSc4ccccc4C3=O)c2)cc1 | 12.9% | 79.9% | 62.4% | 86.9% | 72.6% | 60.4% | -63.1% (active) | 87.4% | 80.2% | 105% | 102% | -73.4% (active) | -67.2% (active) | 76.6% | -39.6% (active) | 51.7% | 38% | 62.5% | -35.8% (active) | -26.3% (active)
Cc1nn(-c2ccc(F)cc2)c2ncnc(Nc3ccc(NC(=O)Nc4ccc(Cl)c(C(F)(F)F)c4)cc3)c12 | 22.4% | 58% | 67.5% | 45% | 10.9% | -8.33% (active) | 12.1% | 50.7% | 40.7% | 4.15% (active) | 41.8% | 15.3% | 34% | 71.6% | 19.4% | 66% | 6.74% (active) | 48.2% | 26.8% | 38.1%
CC1SC(c2ccc(N(C)C)cc2)N(NC(=O)C(O)(c2ccccc2)c2ccccc2)C1=O (stereo not given) | 98.5% | 105% | 81% | 97.1% | 144% | 74.6% | 84.6% | 79.6% | 97.7% | 102% | 97.2% | 86.1% | 87.6% | 99.1% | 118% | 141% | 27.9% | 96.7% | 106% | 96%
O=C1OCC2=C1C(c1ccncc1)c1cc3c(cc1N2CCO)OCO3 (stereo not given) | 99.6% | 102% | 98.3% | 93.5% | 101% | 87.6% | 91.2% | 98.9% | 112% | 53.1% | 107% | 110% | 89.9% | 101% | 99.3% | 97.7% | 102% | 101% | 99.5% | 107%
COC(=O)c1cccc(NC(=O)c2ccc(-c3cccc(N)c3)o2)c1 | 97.5% | 85.8% | 101% | 104% | 102% | 106% | 81.8% | 100% | 109% | 112% | 110% | 94.9% | 91.1% | 99.4% | 102% | 100% | 98.4% | 92.6% | 112% | 112%
Nc1n[nH]c2ccc([C@@H]3Nc4cc5c(cc4[C@H]4C6CCC(C6)[C@@H]34)C(=O)NC5)cc12 (stereo not given in full) | 28.3% | 4.99% (active) | 42.1% | 39.4% | 1.7% (active) | 75.3% | 16.9% | 26.4% | 17.3% | -40.1% (active) | -17.9% (active) | 7.25% (active) | 49.8% | 37.9% | 27.1% | 22.8% | 10.8% | -24.9% (active) | 76.7% | 7.72% (active)
COc1ccc(S(=O)(=O)N2CC3(COC3)C2)cc1NC(=O)c1[nH]c(C)c2c1CCCCC2=O | 59.4% | 53.3% | 56.3% | 40.6% | 71.2% | 48.2% | 32.3% | 62.6% | 56.5% | 37.5% | 79.6% | 45.1% | 61.1% | 47.1% | 76% | 78.1% | 52.8% | 45.3% | 51.9% | 58.1%
O=C(COc1ccc(/C=C2\COc3ccccc3C2=O)cc1)Nc1nccs1 | 79% | 99% | 104% | 94.6% | 102% | 64.9% | 56.5% | 98.3% | 89.3% | 127% | 107% | -8.33% (active) | 88.5% | 95.9% | 96.4% | 92.8% | 112% | 85.9% | 98.5% | 93.2%
C=CCSSC1N=CNc2nc[nH]c21 (stereo not given) | 54.6% | 73% | 42.8% | 1.1% (active) | 52.5% | 30.8% | 0.803% (active) | 95.1% | 13.9% | 34.9% | 35.8% | 11.9% | 29.9% | 39.8% | 42.5% | 27.6% | 33.2% | 16.4% | 43.6% | 8.72% (active)
Nc1nc2ccc3[nH]ncc3c2c2c1CCCC2 | -19% (active) | 6.29% (active) | 2.32% (active) | 2.81% (active) | 2.07% (active) | -12.6% (active) | -1.98% (active) | 8.61% (active) | 6.18% (active) | -19% (active) | 6.94% (active) | 9.77% (active) | 23% | 4% (active) | -51.1% (active) | -9.66% (active) | 17.1% | -32.9% (active) | 15.6% | 1.67% (active)
CCOC(=O)c1c(C)oc2ncnc(N3CCN(C(=O)COc4ccc(SC)cc4)CC3)c12 | 93.9% | 83.3% | 99.3% | 86.4% | 98.7% | 78.9% | 74.9% | 90.2% | 95.8% | 98% | 99.6% | 82.4% | 105% | 88.6% | 99.7% | 92.7% | 88.2% | 93.5% | 95% | 97.9%

Source: PubChem BioAssay (NCI)
